GRP78 ERSR act: ER stress response induction in glioma; U87-MG GRP78 promoter luciferase reporter, 16 h; Potency, µM, hits mostly activators; hit rate 0.02% among 420,000; also: series mostly up to about 76 µM; nearly all actives have a fitted effect of over 35% in size
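Stably transfected U87-MG glioma cells carrying a GRP78-based luciferase sensor; 16 h compound incubation. Luminescence end-point read 10 min after Bright-Glo addition at room temperature.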
Sfp PPTase inh: Sfp phosphopantetheinyl transferase inhibition. AID 1490. Biochemical Sfp PPTase activity, qHTS. Potency, µM, most hits filed as inhibitors. Q9F4F7. hit rate 3.5% among 310,000;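 also: the enzyme is Sfp with the accession as filed and its product quenches rhodamine fluorescence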
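Fluorescence-quenching assay: 15 nM Sfp-PPTase preincubated 15 min at room temperature with compound, then 5 uM rhodamine-CoA and 12.5 uM BHQ-2-labelled YbbR peptide added. Fluorescence (ex 525/em 598 nm) read at start and after 30 min; difference gives rate.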
G9a inh: inhibitors of human histone lysine methyltransferase G9a; Potency, µM (series often up to 102 µM), most hits filed as inhibitors; hit rate 8.8% among 350,000; G9a H3K9 monomethylation, AlphaScreen, 2 h; also: nearly all actives have a fitted effect of over 75% in size
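Compounds were preincubated with 20 nM G9a for 15 min, after which biotinylated H3K9 peptide (500 nM) and SAM (20 uM) started a 2 h room-temperature reaction. Monomethylated product was quantified by antibody-based AlphaScreen chemiluminescence.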
12-LOX inh: blocks human arachidonate 12S-lipoxygenase | AID 1671190 | hit rate 1.1% among 580,000 | Potency, µM (top dose mostly 108 µM), most hits filed as inhibitors | purified 12hLO, xylenol orange hydroperoxide absorbance
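Hydroperoxide product was detected by ferrous iron/xylenol orange as the 573 to 405 nm absorbance ratio. Arachidonic acid at 40 uM (final) was turned over for 30 min at room temperature by 150 nM human 12hLO, pH 7.0 Hepes buffer, after 15 min compound preincubation.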
VDR inh: vitamin D3 receptor (human) inhibition; Potency, µM, hits mostly inhibitors; VDR-SRC2-3 peptide fluorescence polarization, 2 h; P11473; AID 504847; hit rate 0.93% among 400,000
Target sequence (P11473 whole entry, looked up): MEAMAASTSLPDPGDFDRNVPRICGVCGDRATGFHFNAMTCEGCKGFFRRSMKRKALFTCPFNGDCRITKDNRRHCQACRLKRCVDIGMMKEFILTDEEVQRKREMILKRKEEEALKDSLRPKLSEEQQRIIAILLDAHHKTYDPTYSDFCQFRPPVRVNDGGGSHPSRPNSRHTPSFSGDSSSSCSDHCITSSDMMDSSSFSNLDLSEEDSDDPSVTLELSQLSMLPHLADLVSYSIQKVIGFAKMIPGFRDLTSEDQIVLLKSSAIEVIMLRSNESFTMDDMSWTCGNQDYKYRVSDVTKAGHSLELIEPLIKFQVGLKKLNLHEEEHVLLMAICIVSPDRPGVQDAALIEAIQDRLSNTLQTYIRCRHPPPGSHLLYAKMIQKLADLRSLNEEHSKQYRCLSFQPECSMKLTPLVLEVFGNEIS
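Compounds are added to VDR with labelled SRC2-3 coactivator peptide and held 2 h at room temperature. Inhibition of the VDR–peptide interaction is then read as a change in fluorescence polarization.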
Of the large screens only hits and unclear results are named; the others gave an inactive call; ! = not confirmed by another sample. The full list was thinned out, with hits kept by preference. Calls follow the shape of the dose curve; as a rule, active = well fitted curve in the direction sought with a large enough effect; inconclusive = small, poorly fitted or top-dose-only effect, or another doubt; inactive = no such curve, though single readings can be large; an effect the other way counts as inactive or inconclusive.

CC[C@H]1CN2CC[C@H]1C[C@@H]2CNCc1ccc(SC)cc1	none (no result: GRP78 ERSR act, Sfp PPTase inh, G9a inh, VDR inh)
C[CH2][Hg][S]c1ccccc1C(=O)O	Sfp PPTase inh 15.8µM, G9a inh inconclusive, 12-LOX inh 5.62µM, VDR inh 79.4µM
CC(C)CC1C(=O)N2CCC[C@H]2[C@]2(O)O[C@](NC(=O)[C@@H]3C=C4c5cccc6[nH]c(Br)c(c56)C[C@H]4N(C)C3)(C(C)C)C(=O)N12 (stereo partly drawn)	none (no result: Sfp PPTase inh, G9a inh, 12-LOX inh)
Cn1ccnc1CN1CCN2C(=O)N(c3ccccn3)C[C@H]2C1	none (no result: GRP78 ERSR act, Sfp PPTase inh, G9a inh, VDR inh)
CCOc1cc(CNCCc2c[nH]c3ccccc23)cc(Cl)c1OCC	G9a inh inconclusive, 12-LOX inh inconclusive
COc1cc2c(cc1OCC1CC1)NC(=O)C21CCN(c2nc(C)cnc2C)CC1	none (no result: GRP78 ERSR act, Sfp PPTase inh, G9a inh, VDR inh)
CCOC(=O)CC(SP(=S)(OC)OC)C(=O)OCC (stereo not drawn)	Sfp PPTase inh 40µM, G9a inh inconclusive, 12-LOX inh 23µM!, VDR inh 28µM
CC(C)C[C@H]1C(=O)N2CCC[C@@H]2[C@]2(O)O[C@](NC(=O)[C@@H]3C=C4c5cccc6[nH]c(Br)c(c56)C[C@H]4N(C)C3)(C(C)C)C(=O)N12	12-LOX inh inconclusive, VDR inh inconclusive (no result: G9a inh)
Nc1ccc(N=Nc2ccccc2)cc1	G9a inh 44.7µM
Cc1c(C(=O)NCCC2=CCCCC2)oc2ccc(S(=O)(=O)N3CCC4(CC3)OCCO4)cc12	G9a inh 50.1µM
CCOCCCn1c(N)c(C(=O)Nc2sc3c(c2C(=O)OC)CCCC3)c2nc3ccccc3nc21	Sfp PPTase inh inconclusive, G9a inh 5.6µM
COc1ccc2c3c1OC1C(O)C=CC4C(C2)[N+](C)(C)CCC341 (stereo not drawn)	Sfp PPTase inh inconclusive, G9a inh 7.94µM, 12-LOX inh 44.7µM
O=C1Nc2ccccc2C12CCN(Cc1cncs1)CC2	none (no result: GRP78 ERSR act, Sfp PPTase inh, G9a inh, VDR inh)
CC(C)[C@@]1(NC(=O)[C@@H]2C=C3c4cccc5[nH]cc(c45)C[C@H]3N(C)C2)O[C@@]2(O)[C@@H]3CCCN3C(=O)[C@H](Cc3ccccc3)N2C1=O	Sfp PPTase inh inconclusive, G9a inh 8.9µM (no result: GRP78 ERSR act, 12-LOX inh, VDR inh)
CC(C)[C@H]1C(=O)N2CCC[C@H]2[C@]2(O)O[C@](NC(=O)[C@@H]3C=C4c5cccc6[nH]cc(c56)C[C@H]4N(C)C3)(C(C)C)C(=O)N12	Sfp PPTase inh 56µM, G9a inh 10µM (no result: 12-LOX inh)
O=c1c(O)c(-c2ccc(O)c(O)c2)oc2c(O)c(O)cc(O)c12	G9a inh inconclusive, VDR inh 25.1µM (no result: 12-LOX inh)
COc1cc(/C=C2/C(=O)NC(=O)N(c3ccccc3)C2=O)ccc1O	Sfp PPTase inh 8.91µM, G9a inh 35.5µM
CC(=O)Nc1ccc2c(c1)CC1(C(=O)N(C)C(=O)N(C)C1=O)C1CCCN21 (stereo not drawn)	G9a inh 35µM
COc1ccc2c3c1O[C@H]1[C@@H](O)C=C[C@H]4C(C2)NCCC341 (stereo partly drawn)	none (no result: 12-LOX inh)
CC(=O)N1C[C@@H]2C[C@H](C1)c1ccc(NC(=O)Nc3cccc(C#N)c3)c(=O)n1C2	none (no result: GRP78 ERSR act, Sfp PPTase inh, G9a inh, VDR inh)
CCCCOCCCn1c(N)c(C(=O)OCCOC)c2nc3ccccc3nc21	12-LOX inh inconclusive
COc1cc2c(cc1Oc1ccccc1)NC(=O)C21CCN(c2ncc(F)cn2)CC1	none (no result: GRP78 ERSR act, Sfp PPTase inh, G9a inh, VDR inh)
Cc1cccc(CC(=O)N2[C@H]3CC[C@@H]2c2cnc(-c4ccccc4)nc2C3)c1	none (no result: GRP78 ERSR act, Sfp PPTase inh, G9a inh, VDR inh)
Cc1ccc([C@H]2CN(C(=O)c3cc(C(C)C)on3)[C@@H]3C4CCN(CC4)[C@H]23)cc1	none (no result: GRP78 ERSR act, Sfp PPTase inh, G9a inh, VDR inh)
CCOC(=O)CC(SP1(=S)OCC2(CCCCC2)CO1)C(=O)OCC (stereo not drawn)	none (no result: Sfp PPTase inh, G9a inh)
CN1C[C@H](C(=O)N[C@@]2(C)O[C@@]3(O)C4CCCN4C(=O)C(Cc4ccccc4)N3C2=O)C[C@H]2c3cccc4[nH]cc(c34)C[C@H]21 (stereo partly drawn)	none (no result: 12-LOX inh)
CCOc1c(Cl)cc(CNCCc2c[nH]c3ccccc23)cc1OC	Sfp PPTase inh 56µM, G9a inh inconclusive, 12-LOX inh inconclusive
Cc1cccc(C(=O)O)c1O	Sfp PPTase inh inconclusive
C[S+](CC[C@H](N)C(=O)O)C[C@H]1O[C@@H](n2cnc3c(N)ncnc32)[C@H](O)[C@@H]1O (stereo partly drawn)	Sfp PPTase inh inconclusive, G9a inh 3.55µM (no result: 12-LOX inh)
C=C(C)CN1CCN(Cc2ccc(OC)cc2)CC1	none (no result: GRP78 ERSR act, Sfp PPTase inh, G9a inh, VDR inh)
O=S(=O)(NC[C@H]1C[C@@H]2CCN1C[C@@H]2CN1CCc2ccccc2C1)c1ccccc1	none (no result: GRP78 ERSR act, Sfp PPTase inh, G9a inh, VDR inh)
CC(=O)N1C[C@@H]2C[C@H](C1)c1ccc(NC(=O)C3CCCCC3)c(=O)n1C2	none (no result: GRP78 ERSR act, Sfp PPTase inh, G9a inh, VDR inh)
O=C(CC1CCCC1)N1[C@H]2CC[C@@H]1c1cnc(-c3ccccc3)nc1C2	none (no result: GRP78 ERSR act, Sfp PPTase inh, G9a inh, VDR inh)
O=S(=O)(O)c1cc(O)ccc1O	G9a inh 10µM
CCOc1cc(CNCCc2ccccc2F)ccc1OC	G9a inh 8.9µM, 12-LOX inh inconclusive
COc1cc2c(cc1OC1CCCC1)NC(=O)C21CCN(C(=O)c2ccccc2)CC1	none (no result: GRP78 ERSR act, Sfp PPTase inh, G9a inh, VDR inh)
CSC(C)C(=O)NC(C)Cc1ccc(Br)cc1 (stereo not drawn)	none (no result: GRP78 ERSR act, Sfp PPTase inh, G9a inh, VDR inh)
O=C(O)CC1(CNC(=O)Cn2ccc3c(Cl)cccc32)CCCCC1	none (no result: GRP78 ERSR act, Sfp PPTase inh, G9a inh, VDR inh)
COc1cccc(CNCCc2c[nH]c3ccccc23)c1	none
N#Cc1cccc(NC(=O)Nc2ccc3n(c2=O)C[C@H]2C[C@@H]3CN(C3CCOCC3)C2)c1	12-LOX inh 15.8µM (no result: GRP78 ERSR act, Sfp PPTase inh, G9a inh, VDR inh)
